PubChem BioAssay (NCI)
This is part of a sample that, as a whole, favours compounds with a hit. Of some 83,000 tested, about 20% had one in any assay.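 Activity criterion: percent growth below 10, measured after cells in 96-well plates were exposed to a single compound concentration for 48 hours.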 Activity calls are given as the source filed them.

Columns and labels:
Assay in all cases: NCI-60 one-dose screen, 48 h (100 = growth as untreated, 0 = no growth, -100 = all killed)
[1] = tested on: NCI-H23 lung
[2] = tested on: NCI-H226 lung
[3] = tested on: NCI-H322M lung
[4] = tested on: HOP-62 NSCLC
[5] = tested on: NCI-H460 lung
[6] = tested on: HOP-92 NSCLC
[7] = tested on: NCI-H522 lung
[8] = tested on: A549/ATCC NSCLC
[9] = tested on: 786-0 renal
[10] = tested on: COLO 205 colon
[11] = tested on: DU-145 prostate
[12] = tested on: K-562 leukemia; details: 10 µM unless noted
[13] = tested on: MALME-3M melanoma
[14] = tested on: MDA-MB-231 breast
[15] = tested on: RXF 393 renal
[16] = tested on: SF-268 CNS
[17] = tested on: SF-295 CNS
[18] = tested on: SF-539 CNS
[19] = tested on: UACC-257 melanoma
[20] = tested on: M14 melanoma

Measured: growth

Cn1cc(Nc2ncnc(-c3ccc(N4CCCC4)c(C#N)c3)n2)cn1
active: [7]; 10 µM unless noted 8.98%
inactive: [1]; 10 µM unless noted 86% | [2]; 10 µM unless noted 60.6% | [3]; 10 µM unless noted 50.5% | [4]; 10 µM unless noted 90.3% | [5]; 10 µM unless noted 50.1% | [6]; 10 µM unless noted 97.6% | [8]; 10 µM unless noted 83.7% | [9]; 10 µM unless noted 59.8% | [10]; 10 µM unless noted 72% | [11]; 10 µM unless noted 66.5% | [12] 29.8% | [13]; 10 µM unless noted 74.8% | [14]; 10 µM unless noted 63.6% | [15]; 10 µM unless noted 50.8% | [16]; 10 µM unless noted 71.9% | [17]; 10 µM unless noted 93.2% | [18]; 10 µM unless noted 65.2% | [19]; 10 µM unless noted 94% | [20]; 10 µM unless noted 53.5%

O=C(N=Nc1c(O)[nH]c2ccc(Cl)cc12)c1ccc2nc(-c3ccc(Cl)cc3)[nH]c2c1
active: [1]; 10 µM unless noted -71.5% | [4]; 10 µM unless noted -37.9% | [6]; 10 µM unless noted -0.983% | [7]; 10 µM unless noted -26.9% | [9]; 10 µM unless noted -72.6% | [10]; 10 µM unless noted -17.6% | [11]; 10 µM unless noted 5.09% | [12] 8.93% | [13]; 10 µM unless noted -1.72% | [14]; 10 µM unless noted -79.9% | [15]; 10 µM unless noted -27.7% | [16]; 10 µM unless noted 0.662% | [17]; 10 µM unless noted -12.5% | [18]; 10 µM unless noted -93.6% | [20]; 10 µM unless noted -6.49%
inactive: [2]; 10 µM unless noted 51.1% | [3]; 10 µM unless noted 31.4% | [5]; 10 µM unless noted 11.8% | [8]; 10 µM unless noted 41.5% | [19]; 10 µM unless noted 57.8%

Cc1cc(Cl)ccc1NC(=O)Nc1ccc(-c2ccc3c(c2)NC(=O)/C3=C\c2ccc[nH]2)cc1
inactive: [1]; 10 µM unless noted 74.4% | [2]; 10 µM unless noted 107% | [3]; 10 µM unless noted 98.6% | [4]; 10 µM unless noted 99.6% | [5]; 10 µM unless noted 66.8% | [6]; 10 µM unless noted 115% | [7]; 10 µM unless noted 103% | [8]; 10 µM unless noted 105% | [9]; 10 µM unless noted 105% | [10]; 10 µM unless noted 130% | [11]; 10 µM unless noted 96.3% | [12] 83.3% | [13]; 10 µM unless noted 99.9% | [14]; 10 µM unless noted 108% | [15]; 10 µM unless noted 122% | [16]; 10 µM unless noted 109% | [17]; 10 µM unless noted 105% | [18]; 10 µM unless noted 91.9% | [19]; 10 µM unless noted 117% | [20]; 10 µM unless noted 108%

CC/C(=C(\c1ccc(O)cc1)c1ccc(OCCNC)cc1)c1ccccc1
inactive: [1]; 1 µM 98.9% | [1]; 10 µM 96.5% | [2]; 1 µM 85.9% | [2]; 10 µM 74.7% | [3]; 1 µM 100% | [3]; 10 µM 102% | [4]; 1 µM 97.8% | [4]; 10 µM 96.8% | [6]; 1 µM 80.2% | [6]; 10 µM 65.1% | [7]; 1 µM 87.9% | [7]; 10 µM 93% | [8]; 1 µM 93.9% | [8]; 10 µM 88.2% | [9]; 1 µM 89.7% | [9]; 10 µM 76.7% | [10]; 1 µM 116% | [10]; 10 µM 91% | [11]; 1 µM 103% | [11]; 10 µM 83.6% | [13]; 1 µM 88.6% | [13]; 10 µM 91% | [14]; 1 µM 96.3% | [14]; 10 µM 82.5% | [15]; 1 µM 103% | [15]; 10 µM 82.4% | [16]; 1 µM 104% | [16]; 10 µM 79.8% | [17]; 1 µM 99.6% | [17]; 10 µM 96.4% | [18]; 1 µM 93.6% | [18]; 10 µM 85.2% | [19]; 1 µM 95.3% | [19]; 10 µM 97.2% | [20]; 1 µM 107%
active: [20]; 10 µM -18.8%

CC1=C(C)C(=O)C(N2CCSCC2)=CC1=O
inactive: [1]; 10 µM unless noted 93.9% | [2]; 10 µM unless noted 88.7% | [3]; 10 µM unless noted 96.9% | [4]; 10 µM unless noted 99.1% | [5]; 10 µM unless noted 105% | [6]; 10 µM unless noted 89.5% | [7]; 10 µM unless noted 94.3% | [8]; 10 µM unless noted 99.3% | [9]; 10 µM unless noted 99.4% | [10]; 10 µM unless noted 121% | [11]; 10 µM unless noted 107% | [12] 107% | [13]; 10 µM unless noted 91.3% | [14]; 10 µM unless noted 86% | [15]; 10 µM unless noted 98.5% | [16]; 10 µM unless noted 102% | [17]; 10 µM unless noted 104% | [18]; 10 µM unless noted 96.2% | [19]; 10 µM unless noted 93.2% | [20]; 10 µM unless noted 95.4%

CC/C(=C(/c1ccc(O)cc1)c1ccc(OCCN(C)C(=O)COCCOCCNC(=O)c2ccc3c(c2)CN([C@@H]2CCC(=O)NC2=O)C3=O)cc1)c1ccccc1
active: [14]; 10 µM 8.81%
inactive: [1]; 1 µM 99% | [1]; 10 µM 97% | [2]; 1 µM 89.4% | [2]; 10 µM 65.4% | [3]; 1 µM 101% | [3]; 10 µM 85.2% | [4]; 1 µM 93.4% | [4]; 10 µM 81% | [5]; 1 µM 111% | [5]; 10 µM 114% | [6]; 1 µM 26.9% | [6]; 10 µM 18.2% | [7]; 1 µM 91.7% | [7]; 10 µM 90% | [8]; 1 µM 89.4% | [8]; 10 µM 85.3% | [9]; 1 µM 94% | [9]; 10 µM 96.7% | [10]; 1 µM 91.3% | [10]; 10 µM 79.3% | [11]; 1 µM 107% | [11]; 10 µM 109% | [13]; 1 µM 64.1% | [13]; 10 µM 31.4% | [14]; 1 µM 25.5% | [15]; 1 µM 98.3% | [15]; 10 µM 99% | [16]; 1 µM 88.3% | [16]; 10 µM 83.7% | [17]; 1 µM 102% | [17]; 10 µM 94.8% | [18]; 1 µM 92.1% | [18]; 10 µM 91.1% | [19]; 1 µM 96.2% | [19]; 10 µM 95.5% | [20]; 1 µM 89.9% | [20]; 10 µM 92%
